# From the supplement of paper PMC8728848
# Many of the other results were omitted from the sample, so the strongest signals are more common in it than they were.
# Tests used:
# Experiment in all cases: glycan array binding signal (z-score within array); higher = stronger binding
# Conditions in all cases: glycan notation: IUPAC condensed, linker removed
# [1] = target: GlcNAc(a1-4)Gal(b1-3)GlcNAc
# Procedure, shortened: (§1)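 Arrays were curated from the Consortium for Functional Glycomics database, 3228 in total, and kept only where the protein sequence was available. Binding is expressed as a within-array Z-score. This score was averaged across arrays of the same protein sequence at different concentrations or buffers and across linkers, and negative values can be read as non-binding.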
# [2] = target: GlcNAc(b1-2)[GlcNAc(b1-4)]Man(a1-3)[GlcNAc(b1-4)][GlcNAc(b1-2)Man(a1-6)]Man(b1-4)GlcNAc(b1-4)GlcNAc
# Procedure, shortened: as §1
# [3] = target: GlcNAc(b1-2)[GlcNAc(b1-4)]Man(a1-3)[GlcNAc(b1-4)][GlcNAc(b1-2)[GlcNAc(b1-6)]Man(a1-6)]Man(b1-4)GlcNAc(b1-4)[Fuc(a1-6)]GlcNAc
# Procedure, shortened: as §1
# [4] = target: GlcNAc(b1-2)[GlcNAc(b1-6)]Man(a1-6)[GlcNAc(b1-2)Man(a1-3)]Man(b1-4)GlcNAc(b1-4)[Fuc(a1-6)]GlcNAc
# Procedure, shortened: as §1
# [5] = target: GlcNAc(b1-2)[GlcNAc(b1-6)]Man(a1-6)[GlcNAc(b1-4)][GlcNAc(b1-2)Man(a1-3)]Man(b1-4)GlcNAc(b1-4)GlcNAc
# Procedure, shortened: as §1
# GlcNAc(b1-3)Gal = target: GlcNAc(b1-3)Gal
# Procedure, shortened: as §1
# GlcNAc(b1-3)GalNAc = target: GlcNAc(b1-3)GalNAc
# Procedure, shortened: as §1
# [6] = target: GlcNAc(b1-3)[GlcNAc(b1-6)]Gal(b1-4)GlcNAc
# Procedure, shortened: as §1
# [7] = target: GlcNAc(b1-3)[GlcNAc(b1-6)]GalNAc
# Procedure, shortened: as §1
# GlcNAc(b1-6)GalNAc = target: GlcNAc(b1-6)GalNAc
# Procedure, shortened: as §1
# [8] = target: Man(a1-2)Man(a1-6)[Man(a1-3)]Man(a1-6)[Man(a1-2)Man(a1-2)Man(a1-3)]Man(b1-4)GlcNAc(b1-4)GlcNAc
# Procedure, shortened: as §1
# [9] = target: Man(a1-3)[Man(a1-6)]Man(b1-4)GlcNAc(b1-4)[Fuc(a1-6)]GlcNAc
# Procedure, shortened: as §1
# [10] = target: Neu5Ac(a2-3)Gal(b1-3)GalNAc6S
# Procedure, shortened: as §1
# [11] = target: Neu5Ac(a2-3)Gal(b1-3)GlcNAc(b1-4)Gal(b1-4)Glc
# Procedure, shortened: as §1
# [12] = target: Neu5Ac(a2-3)Gal(b1-3)GlcNAc6S
# Procedure, shortened: as §1
# [13] = target: Neu5Ac(a2-3)Gal(b1-3)[GlcNAc(b1-6)]GalNAc
# Procedure, shortened: as §1
# [14] = target: Neu5Ac(a2-3)Gal(b1-4)GlcNAc(b1-3)Gal(b1-4)GlcNAc(b1-3)Gal(b1-4)GlcNAc
# Procedure, shortened: as §1
# [15] = target: Neu5Ac(a2-3)Gal(b1-4)GlcNAc(b1-3)Gal(b1-4)GlcNAc(b1-6)[Gal(b1-3)]GalNAc
# Procedure, shortened: as §1
# [16] = target: Neu5Ac(a2-3)Gal(b1-4)GlcNAc(b1-3)[Neu5Ac(a2-3)Gal(b1-4)GlcNAc(b1-6)]GalNAc
# Procedure, shortened: as §1
# [17] = target: Neu5Ac(a2-3)Gal(b1-4)GlcNAc(b1-6)GalNAc
# Procedure, shortened: as §1
# [18] = target: Neu5Ac(a2-3)Gal(b1-4)[Fuc(a1-3)]GlcNAc(b1-3)Gal(b1-4)GlcNAc
# Procedure, shortened: as §1
# Neu5Ac(a2-3)GalNAc = target: Neu5Ac(a2-3)GalNAc
# Procedure, shortened: as §1
# [19] = target: Neu5Ac(a2-6)Gal(b1-4)GlcNAc(b1-2)Man(a1-3)[GlcNAc(b1-4)][Neu5Ac(a2-6)Gal(b1-4)GlcNAc(b1-2)Man(a1-6)]Man(b1-4)GlcNAc(b1-4)GlcNAc
# Procedure, shortened: as §1
# [20] = target: Neu5Ac(a2-6)Gal(b1-4)GlcNAc(b1-2)Man(a1-3)[Neu5Ac(a2-6)Gal(b1-4)GlcNAc(b1-2)Man(a1-6)]Man(b1-4)GlcNAc(b1-4)GlcNAc
# Procedure, shortened: as §1
# [21] = target: Neu5Ac(a2-6)Gal(b1-4)GlcNAc(b1-2)Man(a1-6)[Man(a1-3)]Man(b1-4)GlcNAc(b1-4)GlcNAc
# Procedure, shortened: as §1
# [22] = target: Neu5Ac(a2-6)Gal(b1-4)GlcNAc(b1-3)Gal(b1-4)GlcNAc(b1-6)[Gal(b1-3)]GalNAc
# Procedure, shortened: as §1
# [23] = target: Neu5Ac(a2-6)GlcNAc(b1-4)GlcNAc(b1-4)GlcNAc
# Procedure, shortened: as §1
# [24] = target: Neu5Ac(a2-8)Neu5Ac(a2-3)Gal(b1-3)GalNAc(b1-4)[Neu5Ac(a2-8)Neu5Ac(a2-3)]Gal(b1-4)Glc
# Procedure, shortened: as §1
# [25] = target: Neu5Ac(a2-8)Neu5Ac(a2-3)[GalNAc(b1-4)]Gal(b1-4)Glc
# Procedure, shortened: as §1
# [26] = target: Neu5Ac(a2-8)Neu5Ac(a2-8)Neu5Ac(a2-3)[Gal(b1-3)GalNAc(b1-4)]Gal(b1-4)Glc
# Procedure, shortened: as §1
binder,measurement,setting,value
Cohesin-marm-DC-ASGPR (protein) LDITSHHHHHHDDLDAVRIKVDTVNAKPGDTVRIPVRFSGIPSKGIANCDFVYSYDPNVLEIIEIEPGDIIVDPNPDKSFDTAVYPDRKIIVFLFAEDSGTGAYAITKDGVFATIVAKVKEGAPNGLSVIKFVEVGGFANNDLVEQKTQFFDGGVNVGDTTEPATPTTPVTTPTTTDDLDAASSKFQRDLVTLRTDFSNFTSNTLAEIQALTSQGSSLQETIASLKAEVEGHKQELQAGASELQEHNKQKAHLGRCPHTCVCPSSFVCVPVHSEILLRVQQLVQDLNKLSCQVAILKNNATTERTCCPINWVEHQGSCYWFSRSGKTWPEAERYCQLENTHLVVINSREEQNFVQAHLGSAYTWMGLSDPEGVWKWVDGTDYSSGFQNWKPGQPDDWQGHGLGGGEDCAHFHPDGRWNDDVCQRSYHWVCEAGLTQASQDSHAS,glycan array binding signal (z-score),[1],-0.3
same,glycan array binding signal (z-score),[2],-0.278
same,glycan array binding signal (z-score),[3],-0.313
same,glycan array binding signal (z-score),[4],-0.298
same,glycan array binding signal (z-score),[5],-0.311
same,glycan array binding signal (z-score),GlcNAc(b1-3)Gal,-0.306
same,glycan array binding signal (z-score),GlcNAc(b1-3)GalNAc,-0.287
same,glycan array binding signal (z-score),[6],-0.313
same,glycan array binding signal (z-score),[7],-0.291
same,glycan array binding signal (z-score),GlcNAc(b1-6)GalNAc,4.74
same,glycan array binding signal (z-score),[8],-0.287
same,glycan array binding signal (z-score),[9],-0.31
same,glycan array binding signal (z-score),[10],-0.245
same,glycan array binding signal (z-score),[11],-0.303
same,glycan array binding signal (z-score),[12],-0.277
same,glycan array binding signal (z-score),[13],-0.303
same,glycan array binding signal (z-score),[14],-0.288
same,glycan array binding signal (z-score),[15],-0.307
same,glycan array binding signal (z-score),[16],-0.311
same,glycan array binding signal (z-score),[17],4.81
same,glycan array binding signal (z-score),[18],-0.244
same,glycan array binding signal (z-score),Neu5Ac(a2-3)GalNAc,-0.309
same,glycan array binding signal (z-score),[19],-0.308
same,glycan array binding signal (z-score),[20],-0.126
same,glycan array binding signal (z-score),[21],-0.314
same,glycan array binding signal (z-score),[22],-0.308
same,glycan array binding signal (z-score),[23],-0.312
same,glycan array binding signal (z-score),[24],-0.296
same,glycan array binding signal (z-score),[25],3.43
same,glycan array binding signal (z-score),[26],-0.305
